Experimental data from PubChem BioAssay AID743279 (National Center for Advancing Translational Sciences (NCATS), 2014).
Hit rate of the full screen: of about 360,000 compounds, about 17,000 (4.7%) were called active. Inconclusive results (about 5%) are left out. Many of the other results were omitted from the sample, so actives are more common in it than they were. Unmarked numbers belong to inactive results. Cut-off read from the data, not from the text of the source: active = activity change below about -50%; inconclusive = mostly about -30% to -49%; inactive = weaker than that.

Assay: qHTS for Inhibitors of Inflammasome Signaling: IL-1-beta AlphaLISA Primary Screen
Details: THP-1 LPS/ATP IL-1B secretion, 16 h; at 57.5 µM, stronger effect = lower value
How it was run: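 Secreted IL-1B measured by AlphaLISA bead assay after 16 h compound exposure of THP-1 cells; compounds (final up to 57.5 uM) added 1 h before LPS (250 ng/mL) and ATP (1.25 mM) stimulation; lower signal means less secretion.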
% is set by controls: 0 for no effect and ±100 for the full control effect.

Row | SMILES | activity change
1 | Cc1cccc[n+]1CC(=O)c1ccccc1 | 22.7%
2 | CCc1ccc(NC(=O)N[C@H](C(=O)O)C(C)CC)cc1 (some centres undefined) | 21.9%
3 | Cc1cc(F)ccc1S(=O)(=O)Nc1ccc(C(=O)N(C)Cc2ccco2)cc1 | -8.26%
4 | CN(C)CCCN(C(=O)c1ccc(S(=O)(=O)N2CCCCCC2)cc1)c1nc2cc3c(cc2s1)OCCO3 | -66.5% (active)
5 | O=S1(=O)CC(N2CCC(Cc3ccccc3)CC2)CN1Cc1ccccc1 (centres undefined) | 21.9%
6 | COc1ccc(CN2C(=O)C(CC(=O)NCc3cccc4ccccc34)CC(C(=O)N3CCOCC3)=C2C)cc1 (centres undefined) | -5.05%
7 | Nc1ccc(C(=O)Nc2ccccc2N)cc1 | -21%
8 | Cn1c(=O)c2c(nc(SCCNS(=O)(=O)c3ccccc3)n2C)n(C)c1=O | 29.8%
9 | CCN(CC)CCn1c2c(c(SCC(=O)Nc3ccc(C(C)C)cc3)nc1=O)CCC2 | 7.71%
10 | COC(=O)C1=CO[C@@H](O[C@@H]2O[C@H](CO)[C@@H](O)[C@H](O)[C@H]2O)C2C1C[C@H](O)[C@@H]2C (some centres undefined) | 15.4%
11 | CC(=O)c1ccc(Oc2cc(C)nc(-n3nc(C)cc3C)n2)cc1 | 46.7%
12 | O=C1CCC(=O)N(O)CCCCCNC(=O)CCC(=O)N(O)CCCCCNC(=O)CCC(=O)N(O)CCCCCN1 | 38.7%
13 | Cc1cc(Nc2ccc(N3CCOCC3)cc2)c2cccc(C)c2n1 | -91.7% (active)
14 | CCCCNC(=O)C[C@@H]1C[C@@]2(C(=O)OCC)CCC=C2N(Cc2ccco2)C1=O | 14.5%
15 | CC(=O)OCC(=O)C1(O)CCC2C3CC(C)C4=CC(=O)CCC4(C)C3C(O)CC21C (centres undefined) | -59.6% (active)
16 | Cc1ccc(Cc2c(-c3ccco3)nc3ccc(Cl)cn23)cc1 | -76.3% (active)
17 | CCOC(=O)C(C(=O)c1ccccc1)C(c1ccccc1)c1nccc2ccccc12 (centres undefined) | 11.3%
18 | CC(=O)Nc1ccccc1OC(=O)N1CCOCC1 | 4.54%
19 | O=C1N(c2ccc(Cl)cc2)C(c2ccc(Cl)cc2)N2CCCN12 (centres undefined) | -5.15%
20 | CCOC(=O)C1CCCN(C(=O)c2cccc3ccccc23)CC1 (centres undefined) | 61.7%
21 | CC(C)=CCc1c(O)c(CC=C(C)C)c2occ(-c3ccc(O)cc3)c(=O)c2c1O | -78.8% (active)
22 | CCc1ccccc1NC(=O)CSc1nnc([C@@H](NC(=O)OC(C)(C)C)C(C)C)o1 | 11.8%
23 | CC(=O)N(O)CCCCCNC(=O)CCC(=O)N(O)CCCCCNC(=O)CCC(=O)N(O)CCCCCNC(=O)CCC(=O)O | 21.7%
24 | CN(C(=O)COC(=O)c1cc(=O)[nH]c2ccccc12)C1CCCCC1 | 0%
